Most compounds without a hit are left out; they make up all but 20% or so of the library.
Shiga inhibitor = inhibitors of Shiga toxin in Vero cells; actives 9.2% (n = 290,000); inhibition, % at 38.7 µM; AID 2315; Vero cells, Shiga toxin protein synthesis inhibition reporter; in the data active = inhibition mostly above about 28%, no sharp cut-off; inactive = mostly below about 43%; also: 0% is about no effect
Pf growth 96h = inhibits malaria parasite growth, 96 h; P. falciparum luciferase reporter growth, 96 h; Potency, µM (top dose mostly 28.7 µM), without a hit: top-dose activity change, negative = inhibition, usual class: inhibitors; AID 504834; actives 6.9% (n = 320,000); also: potency is read from the fitted curve at half-maximal effect; % is scaled to controls: 0 for no effect and ±100 for the full control effect
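Erythrocytes infected with luciferase-expressing P. falciparum were dispensed at 2% hematocrit and 0.05% parasitemia (final), then incubated with compounds 96 hours at 37 C in 5% CO2. Luminescence after detection reagent addition reported growth.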
Cycloheximide cs = counter-screen for Shiga toxin inhibitors: cycloheximide protein synthesis inhibition; cell reporter, cycloheximide protein synthesis inhibition counterscreen; max response, %; actives 12% (n = 300,000); in the data active = max response mostly above about 13%, no sharp cut-off; inactive = mostly below about 14%; also: read at 38.3 µM for the half of the compounds with a filed dose; 0% is about no effect
Pf growth 48h = inhibits P. falciparum growth in the first generation, 48 h; P. falciparum luciferase growth in erythrocytes, 48 h; Potency, µM (titrated, usually from 28.7 µM), without a hit: top-dose activity change, negative = inhibition, hits mostly inhibitors; actives 5.9% (n = 310,000); AID 504832; also: potency is read from the fitted curve at half-maximal effect; % is scaled to controls: 0 for no effect and ±100 for the full control effect
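Cell-based growth assay: transgenic P. falciparum expressing firefly luciferase, cultured in red cells within RPMI 1640 containing 0.5% w/v Albumax, 24 mM bicarbonate and gentamycin. A drop in luciferase activity indicates inhibition.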
HCMV inh = human cytomegalovirus inhibition; HFF cells, HCMV-luciferase reporter, 72 h; hits give low values; activity change, negative = inhibition, % at 57.5 µM; actives 4.5% (n = 410,000); AID 1259415; in the data active = activity change below about -60%; inconclusive = no clear call, values can overlap the other calls; inactive = above about -39%; also: % is scaled to controls: 0 for no effect and ±100 for the full control effect
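Human foreskin fibroblasts infected with luciferase-reporter HCMV at MOI 1 PFU/cell, compounds at two doses. Luciferase measured 72 h post infection; normalized to buffer-only basal and Salinomycin (10uM) controls.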
Numbers without * were called inactive; ? = inconclusive; / = no result given; + = active, no number; [ ] = another dose, or the depositor's remark. Unless noted, calls follow the shape of the dose curve; as a rule, active = well fitted inhibition curve with a large enough effect; inconclusive = small, poorly fitted or top-dose-only effect, or another doubt; inactive = no such curve, though single readings can be large or run the other way.

SMILES	Shiga inhibitor	Pf growth 96h	Cycloheximide cs	Pf growth 48h	HCMV inh
Fc1ccccc1Cn1c2[n+](c3ccc(C(F)(F)F)cc31)CCCCC2	-7	2.3µM*	1	?	-68*
CCOCCCNc1nc2cc(OC)c(OC)cc2c2nc(-c3ccccc3)nn12	/	/	/	/	-9
Cc1cc(NC(=O)CCSc2ccccc2)ccc1Br	21	0%	87*	66%	48
COc1cccc(/C=N/NC(=O)c2nc(-c3ccccc3)cc(-c3ccccc3)n2)c1O	13	2%	15*	5%	-97*
O=C1CC(c2cccs2)Sc2nc3ccccc3n21 (centres undefined)	106*	/	45*	185%	78
COc1ccc(CNc2ccccn2)c(O)c1	48*	?	20*	-21%	-19
O=C1Nc2ccccc2/C1=C/c1nc2ccccc2c(=O)n1-c1ccc(O)cc1	-4	?	-2	?	?
C#CCOCCOCCOCCNc1nc(N2CCOCC2)nc(N2CCN(C(=O)[C@H]([C@@H](C)CC)n3cc([C@@H](N)CC(C)C)nn3)CC2)n1	-5	6.6µM*	-2	?	23
Cc1ccc(-c2nc3cccnc3s2)cc1NS(C)(=O)=O	62*	116%	33*	112%	94
CN1NC(=O)CC1c1ccccc1 (centres undefined)	/	/	/	/	-3
Cc1cccc(NC(=O)CN2c3ccccc3S(=O)(=O)c3ccccc32)c1C	/	/	/	/	25
CC(C)(C)c1ccc(C(=O)N2CCN(c3ccc(N4CCOCC4)nn3)CC2)cc1	/	?	/	?	-28
CCn1cc(C2C3=C(CC(C)(C)CC3=O)N(c3ccc(C)cc3)C3=C2C(=O)CC(C)(C)C3)c(C)n1	/	/	/	/	0
Cc1cccc(N2CCN(C3(c4ccccc4)C(=O)c4ccccc4C3=O)CC2)c1C	/	/	/	/	-3
COc1ccc(NC(=O)CCN2C(=O)c3cccc([N+](=O)[O-])c3C2=O)cc1	9	-12%	-2	45%	18
COc1ccc(-c2cc(C(=O)N3CCN(c4cccc(C)c4C)CC3)c3ccccc3n2)cc1OC	/	10µM*	/	9.3µM*	/
CCn1c(=O)n(CC)c2cc(N3CCCC3)c(NC(=O)c3ccccc3C)cc21	3	9.3µM*	-2	?	-18
Cc1ccc(-c2ccc(CN3C(C(C)C)C(=O)N(Cc4cn(Cc5ccco5)nn4)CCS3(=O)=O)cc2)cc1 (centres undefined)	/	/	/	/	-16
Cc1[nH]c2ccccc2c1/C=N/Nc1nc(N2CCCCC2)nc(N2CCCCC2)n1	-12	-3%	-2	-12%	?
O=c1[nH]c2cccnc2n1-c1cccc([N+](=O)[O-])c1	12	-3%	1	21%	-85*
COc1ccc(-c2nc3sc(CCNC(=O)c4ccco4)c(C)n3n2)cc1	/	/	/	/	84
Cc1ccc(C)c(NC(=O)C2COc3ccccc3O2)c1 (centres undefined)	11	?	14*	?	44
COc1ccccc1CNC(=O)c1ccc(N2CCCC2)c(NC(=O)NCc2ccc(C)cc2)c1	/	/	/	/	-32
Cn1cccc1CNC(=O)Nc1ccccc1	52*	-20%	43*	/	7
Cc1nc(Sc2ccc(Cl)cc2)c(C#N)c(C)c1[N+](=O)[O-]	-8	12µM*	6	?	-75*
SMILES	Shiga inhibitor	Pf growth 96h	Cycloheximide cs	Pf growth 48h	HCMV inh
Cc1ccccc1C(=O)Nn1c(C)ccc1C	-3	38%	1	12%	/
CCOC(=O)C1(CCOc2ccccc2)CCN(Cc2cccc(F)c2)CC1	5	?	1	0%	-91*
CN(C(=O)Cn1nc(Cl)ccc1=O)C1CCCN(Cc2ccccc2F)C1 (centres undefined)	-15	-16%	-2	9%	-5
COc1cc(OC)c2c(-c3ccccc3)cc(=O)oc2c1C(CCN1CCCC(C)C1)c1ccc(N(C)C)cc1 (centres undefined)	3	?	-4	?	?
Cc1occc1C(=O)N/N=C/c1ccc(OCc2ccccc2)cc1	63*	10µM*	45*	?	50
Cc1ccc(NC(=S)Nc2c(C)n(C)n(-c3ccccc3)c2=O)cc1Cl	29	?	-3	-10%	-36
CC(=O)c1c(C)n(-c2cccc(C)c2)c2ccc(OC(=O)COc3ccccc3)cc12	/	/	/	/	-63*
Fc1ccc2nc(C(F)(F)F)cc(N3CCOCC3)c2c1	29	24%	21	17%	32
CNC(=O)CNC(=O)Nc1ccc(C)cc1	9	25%	0	-27%	7
c1ccc(OCCOc2ncnc3ccccc23)cc1	93*	?	37*	193%	68
O=C(O)c1ccc(/C=N/N2CCN(c3ccccc3)CC2)cc1	88*	207%	34*	31%	125
Cc1cc(C(F)(F)F)c2c(=O)[nH]c(=O)n(Cc3ccccc3)c2n1	-12	?	-6	-7%	-32
COc1cc(C(CCN2CCCCC2)c2c(OC)cc(OC)c3c(C)cc(=O)oc23)cc(OC)c1OC (centres undefined)	4	9.3µM*	-5	8.3µM*	-3
Nc1c(O)ccc2c1C(=O)c1ccccc1C2=O	34	?	12*	21%	14
CCS(=O)(=O)N1CCCC(C(=O)Oc2ccc(Br)cc2)C1 (centres undefined)	-8	29%	-1	15%	-1
O=C(Nc1ccc(F)cc1)Nc1csc2ccccc12	97*	?	21*	?	-75*
CCOC(=O)c1sc(NC(=O)C(C)Sc2nc(-c3ccccc3)cc(C(F)(F)F)n2)c(C(=O)OC)c1C (centres undefined)	/	/	/	/	-12
Cc1nn(C(C)C(=O)Nc2ccccc2Cl)c(=O)c2nn(-c3ccccc3)c(C)c12 (centres undefined)	-15	12µM*	-10	-22%	-62*
O=C(Cn1ncc(Cl)c(Cl)c1=O)N1CCN(Cc2ccccc2)CC1	-20	?	-4	?	-83*
CCN(Cc1cccs1)C(=O)CN1C(=O)NC(c2ccccc2)(c2ccccc2)C1=O	/	13µM*	/	?	-19
CCS(=O)(=O)N1CCc2cc(C(=O)Nc3cccc(C(C)=O)c3)ccc21	/	/	/	/	21
Cc1ccc(NC(=S)NC2CCCC2)cc1C	+	17%	49*	37%	-10
O=[N+]([O-])c1ccc(/C=C/c2ccncc2)cc1	68*	?	30*	37%	-27
COc1ccc2nc(NC(=O)C(NS(=O)(=O)c3cccs3)C(C)C)sc2c1 (centres undefined)	-1	83%	-2	?	12
O=C(NCc1ccccc1)C1=C[C@H](c2csc3ccccc23)C[C@H](OCCCCO)O1	14	?	8	?	-95*
COc1ccc(C2=NNC(c3cc(Cl)cc4c3OCOC4)C2)c(O)c1 (centres undefined)	48	2%	17*	8.3µM*	/
COCCNc1c2c(nc3c(-c4ccccc4)c(C)nn13)CCCC2	-9	9%	2	?	-33
COc1ccc(OCC(=O)Nc2ccc(O)c(-c3nc4ccccc4s3)c2)cc1	/	/	/	/	10
Cc1ccc(-c2nnc(SCc3ccccc3C#N)o2)cc1	/	/	/	/	117
COc1ccc(Cl)c2sc(N(Cc3cccnc3)C(C)=O)nc12	-3	?	-12	-4%	-24
